The values below come from PubChem BioAssay AID1345085 (National Center for Advancing Translational Sciences (NCATS), 2018).

Molecules are shown by their SMILES. Results filed as inconclusive are left out. A number with no mark means an inactive call. Active and inactive are the calls of the source. Calls follow the shape of the dose curve; as a rule, active = well fitted cell-killing curve with a large enough effect; inconclusive = small, poorly fitted or top-dose-only effect, or effect the other way; inactive = no such curve, though single readings can be large or run the other way.
% is scaled to controls: 0 for no effect and ±100 for the full control effect; potency is read from the fitted curve at half-maximal effect.

In this test the test system is Es-2. Kind of test: Confirmatory qHTS for gynecologic anti-cancer compounds from libraries of approved drugs and bioactive compounds. Also: nearly all actives have a fitted effect of over 55% in size. To be noted: gynecologic cancer cell panel viability, ATPlite luminescence, 48 h; series mostly up to 57.6 µM; activity change, negative = viability loss: at the top concentration. Summed up: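 Viability is measured as ATP-dependent luciferase light using ATPlite, read 15 min after reagent addition at room temperature. Compounds, in DMSO, span 57.5 uM down to 0.977 nM over 11 threefold steps for 48 h.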
(qHTS replaces the single test concentration by a dilution series.)
As for `O=C(O)c1ccc(Nc2ncc3c(n2)-c2ccc(Cl)cc2C(c2c(F)cccc2F)=NC3)cc1`, the “activity change, negative = viability loss” value was 5.57%.

As for `COc1ccc2cc3[n+](cc2c1OC)CCc1cc2c(cc1-3)OCO2`, the “activity change, negative = viability loss” value is -17.3%.

As for `CCc1c2c(nc3ccc(O)cc13)-c1cc3c(c(=O)n1C2)COC(=O)[C@]3(O)CC`, the Potency is 0.0385 µM (active).

On to `C1CCC(C(CC2CCCCN2)C2CCCCC2)CC1` (configuration not stated), for which the Potency is 24.3 µM (active).

Take `CNc1nc(Nc2ccc(C(=O)N3CCOCC3)cc2OC)ncc1Cl`: the “activity change, negative = viability loss” value is -4.5%.

With `CNC(=O)c1ccccc1Sc1ccc2c(/C=C/c3ccccn3)n[nH]c2c1`, the Potency is 19.3 µM (active).

Regarding `Nc1ncnc2c1ncn2[C@@H]1O[C@H](CO)C[C@H]1O`, the “activity change, negative = viability loss” value was 0.037%.

Regarding `CCCC(Nc1nc(-c2ccc(NC(=O)NCC)c(OC)c2)ncc1C)c1cccnc1` (configuration not stated), the Potency is 0.193 µM (active).

In the case of `CCOC(=O)C1=C(C)NC2=C(C(=O)CC(C)(C)C2)C1c1ccc(-c2ccccc2)cc1` (configuration not stated), the “activity change, negative = viability loss” value was -4.79%.

Take `O=C1Cc2cc(CCN3CCN(c4nsc5ccccc45)CC3)c(Cl)cc2N1`: the “activity change, negative = viability loss” value is 12.2%.

In the case of `O=C(c1ccc(/C=C/c2n[nH]c3ccccc23)cc1)N1CCNCC1`, the Potency is 27.3 µM (active).

Turning to `COc1cc2ncnc(Nc3ccc(F)c(Cl)c3)c2cc1OCCCN1CCOCC1`, the “activity change, negative = viability loss” value is -2.6%.

For `Cc1cc(C2CCCCC2)n(O)c(=O)c1`, the Potency was 9.94 µM (active).

In the case of `CC(C)n1c(/C=C/[C@@H](O)C[C@@H](O)CC(=O)O)c(-c2ccc(F)cc2)c2ccccc21`, the Potency is 5.44 µM (active).

In the case of `C#C[C@]1(O)CC[C@H]2[C@@H]3CCC4=CC(=O)CC[C@@H]4[C@H]3CC[C@@]21CC`, the “activity change, negative = viability loss” value is 4.9%.

Regarding `CCN[C@H]1C[C@H](C)S(=O)(=O)c2sc(S(N)(=O)=O)cc21`, the “activity change, negative = viability loss” value was 0.905%.

Consider `CS(=O)(=O)c1ccc(C(=O)Nc2ccc(Cl)c(-c3ccccn3)c2)c(Cl)c1`, for which the “activity change, negative = viability loss” value was 5.55%.

Take `CCS(=O)(=O)N1CCN(c2ccc(Nc3ncc(C(N)=O)c(NC4CC4)n3)cc2)CC1`: the “activity change, negative = viability loss” value is -23%.

Regarding `C[C@]12CCC(=O)C=C1[C@@H]1C[C@@H]1[C@H]1[C@@H]3[C@@H]4C[C@@H]4[C@@]4(CCC(=O)O4)[C@@]3(C)CC[C@@H]12`, the “activity change, negative = viability loss” value is -1.03%.

With `CC(Oc1ccc2[nH]nc(/C=C/c3cnn(CCO)c3)c2c1)c1c(Cl)cncc1Cl` (configuration not stated), the Potency is 4.32 µM (active).

With `CC(C)C[C@H](NC(=O)[C@@H](NC(=O)c1cccc(-c2ccccc2)n1)[C@@H](C)O)B(O)O`, the Potency is 0.0685 µM (active).

For the molecule `Nc1nc(=S)c2[nH]cnc2[nH]1`, the Potency was 3.43 µM (active).

Turning to `COCCOc1nc(-c2ccc(Cl)c(Cl)c2)n(-c2ccc(NC(=O)CCl)cc2)n1`, the Potency is 5.44 µM (active).

Turning to `COc1cc(-c2nn(C3CCC(N4CCN(C(C)=O)CC4)CC3)c3ncnc(N)c23)ccc1NC(=O)c1cc2ccccc2n1C` (configuration not stated), the Potency is 30.6 µM (active).

Consider `CC(C)[C@@H](CS(=O)(=O)C(C)C)N1C(=O)[C@@](C)(CC(=O)O)C[C@H](c2cccc(Cl)c2)[C@H]1c1ccc(Cl)cc1`, for which the “activity change, negative = viability loss” value was 20.7%.

For `Nc1nccc(Oc2ccc(NC(=O)c3c[nH]cc(-c4ccc(F)cc4)c3=O)cc2F)c1Cl`, the Potency was 34.3 µM (active).

Consider `Nc1ccn([C@@H]2O[C@H](CO)[C@@H](O)C2(F)F)c(=O)n1`, for which the Potency is 0.0306 µM (active).

Take `Cc1nc(Nc2n[nH]c3c2CN(C(=O)NC(CN(C)C)c2ccccc2)C3(C)C)c2sccc2n1` (configuration not stated): the Potency is 4.32 µM (active).

For the molecule `CC(=O)O[C@H]1C(=O)[C@@]2(C)[C@H]([C@H](OC(=O)c3ccccc3)[C@]3(O)C[C@H](OC(=O)[C@H](O)[C@@H](NC(=O)c4ccccc4)c4ccccc4)C(C)=C1C3(C)C)[C@]1(OC(C)=O)CO[C@@H]1C[C@@H]2O`, the Potency was 0.0819 µM (active).

Consider `COCCOc1ccc2c(c1)ncn2-c1ccc2cccc(N3CCC(N)CC3)c2n1`, for which the Potency is 6.11 µM (active).

In the case of `Cc1nc(Nc2ncc(C(=O)Nc3c(C)cccc3Cl)s2)cc(N2CCN(CCO)CC2)n1`, the Potency was 13.7 µM (active).

With `CN(C)C/C=C/C(=O)Nc1cc2c(Nc3ccc(F)c(Cl)c3)ncnc2cc1OC1CCOC1` (configuration not stated), the Potency was 15.3 µM (active).

Consider `Cn1cc(-c2[nH]c3cc(NC(=O)[C@H](N)C4CCCCC4)cc4c3c2C=NNC4=O)cn1`, for which the Potency was 6.85 µM (active).

As to `COc1cc2c(cc1-c1c(C)noc1C)ncc1[nH]c(=O)n(C(C)c3ccccn3)c12` (configuration not stated), the Potency is 2.17 µM (active).

For the molecule `CNc1nccc(-c2cccnc2Oc2cc(C(=O)Nc3cccc(C(F)(F)F)c3)ccc2C)n1`, the Potency was 6.11 µM (active).

With `Cc1cc(Nc2nc(N[C@@H](C)c3ncc(F)cn3)ncc2Cl)n[nH]1`, the “activity change, negative = viability loss” value was -7.91%.

For the molecule `Cc1cc(Nc2cc(N3CCN(C)CC3)nc(/C=C/c3ccccc3)n2)n[nH]1`, the Potency was 24.3 µM (active).
